In all, about 390,000 compounds went through this assay and about 4,700 (1.2%) were called active. About 4% were inconclusive and are not listed. Calls follow the shape of the dose curve; as a rule, active = well fitted inhibition curve with a large enough effect; inconclusive = small, poorly fitted or top-dose-only effect, or another doubt; inactive = no such curve, though single readings can be large or run the other way. Shown is part of a subset that was picked to be rich in actives. Entries that show only a call come without a potency.
Biological target: DNA polymerase eta (Homo sapiens) (UniProt Q9Y253)
Sequence (Q9Y253 whole entry, looked up): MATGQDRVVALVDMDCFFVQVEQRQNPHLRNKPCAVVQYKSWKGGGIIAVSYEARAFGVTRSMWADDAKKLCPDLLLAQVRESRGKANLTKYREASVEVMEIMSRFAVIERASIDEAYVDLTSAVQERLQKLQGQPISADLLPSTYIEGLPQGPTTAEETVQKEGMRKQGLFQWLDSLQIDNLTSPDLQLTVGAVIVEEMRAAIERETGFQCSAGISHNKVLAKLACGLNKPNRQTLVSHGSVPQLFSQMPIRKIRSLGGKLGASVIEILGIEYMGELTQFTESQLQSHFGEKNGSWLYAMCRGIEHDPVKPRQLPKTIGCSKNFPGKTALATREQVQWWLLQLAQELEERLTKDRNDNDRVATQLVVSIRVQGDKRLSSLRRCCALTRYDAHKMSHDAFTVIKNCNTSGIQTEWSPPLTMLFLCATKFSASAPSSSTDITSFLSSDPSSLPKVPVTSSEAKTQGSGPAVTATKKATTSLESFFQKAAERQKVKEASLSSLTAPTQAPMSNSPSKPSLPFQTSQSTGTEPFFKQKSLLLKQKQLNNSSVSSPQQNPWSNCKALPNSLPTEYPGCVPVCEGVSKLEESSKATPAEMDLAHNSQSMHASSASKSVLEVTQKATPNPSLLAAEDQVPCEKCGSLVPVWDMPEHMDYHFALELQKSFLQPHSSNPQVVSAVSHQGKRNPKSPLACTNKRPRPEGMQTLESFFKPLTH
Experiment: qHTS for Inhibitors of Polymerase Eta
Settings: recombinant Pol eta, fluorescent DNA replication assay; series mostly up to 114 µM
Source text: The Y-family of DNA polymerases, such as Pol eta, are specifically involved in DNA repair. Pol eta copies undamaged DNA with a lower fidelity than other DNA-directed polymerases. However, it accurately replicates UV-damaged DNA; when thymine dimers are present, this polymerase inserts the complementary nucleotides in the newly synthesized DNA, thereby bypassing the lesion and suppressing the mutagenic effect of UV-induced DNA damage. […] Thus, while pol eta's (and most likely iota's) normal function is to protect humans against the deleterious consequences of DNA damage, under certain conditions they can have deleterious effects on human health. As a consequence, we propose to utilize a high throughput replication assay to identify small molecule inhibitors of pol eta. In a collaboration between the National Institute of Child Health & Human Development (NICHD) and NIH Chemical Genomics Center, a high-throughput, fluorescent screen was developed to screen the NIH Molecular Libraries Small Molecule Repository (MLSMR). This screen is used to identify inhibitors of pol eta. NIH Chemical Genomics Center [NCGC] NIH Molecular Libraries Probe Centers Network [MLPCN] MLPCN Grant: MH090825 Assay Submitter (PI): Roger Woodgate, NICHD)
Three microliters of reagents (buffer in column 3 and 4 as negative control and 10 nM Pol eta in columns 1, 2, and 5-48) were dispensed into a 1,536-well black solid-bottomed plate. Compounds (23 nL) were transferred via Kalypsys pin tool equipped with 1536-pin array. The plates were then incubated for 15 min at room temperature, and 1 µL substrate (50 nM final concentration) was added to start the reaction and kinetically read twice at 0 min and 10 min on the Viewlux reader
Potency is read from the fitted curve at half-maximal effect.

SMILES | Potency
C=CC1(C)CC(=O)C2(O)C(C)(O1)C(OC(C)=O)C(O)C1C(C)(C)CCC(O)C12C (configuration not stated) | inactive
O=C(C1=C(O)C(=O)N(CCOCCO)C1c1ccccn1)c1cccs1 (configuration not stated) | inactive
Cc1cc(C(=O)Nc2cccc(C(F)(F)F)c2)c2c(C)nn(-c3cccc(F)c3)c2n1 | inactive
CCOC(=O)c1c(C)[nH]c(C)c1S(=O)(=O)N1CCCC(C(=O)NCc2ccccc2Cl)C1 (configuration not stated) | inactive
CC(C)(CNC(=O)c1ccc(Cl)c(S(=O)(=O)N2CCc3ccccc3C2)c1)N1CCOCC1 | inactive
Cc1ccc(S(=O)(=O)N2CCC(C(=O)Nc3cc(C)ccc3C)CC2)cc1 | inactive
COCOc1cc(O)c(C(=O)/C=C/c2ccc(OCOC)c(OCOC)c2)c(OCOC)c1 | inactive
CCOC(=O)c1cc2c(=O)n3ccccc3nc2n(CC2CCCO2)c1=NC(=O)c1ccccc1F (configuration not stated) | inactive
COc1ccc(NC(=O)/C(C#N)=C\c2cc(OC)c(OCc3ccc(C(=O)O)cc3)cc2Br)cc1 | 50.1 µM (active)
O=C(c1ccco1)N1CCN(C(=O)c2ccc(COc3ccc(F)cc3)o2)CC1 | inactive
CCN(CC(=O)NCc1cccs1)C(=O)c1cccc(S(=O)(=O)Nc2ccccc2OC)c1 | inactive
Cc1oc(-c2ccccc2F)nc1CN1CCC(C(=O)NCCc2ccc(Cl)cc2)CC1 | inactive
CCc1nc2cccnc2n1-c1ccc(CC(=O)Nc2c(C)cccc2C)cc1 | inactive
CCC(=O)N1c2ccccc2CC1C(=O)N1CCN(c2ccccc2F)CC1 (configuration not stated) | inactive
O=C(NCc1ccccc1)c1cc(-c2cccc(Cl)c2)on1 | inactive
Cc1ccc(S(=O)(=O)NCc2nc3nc(C)cc(C)n3n2)cc1 | inactive
COc1ccc(CCNC(=O)c2ccc(CSCc3ccc(C)cc3)o2)cc1OC | inactive
O=C(C1=C(O)C(=O)N(c2ncccn2)C1c1cccs1)c1ccco1 (configuration not stated) | 79.4 µM (active)
COc1ccc(OC)c(NC(=O)N[C@H](Cc2ccccc2)C(=O)NN)c1 | inactive
COc1ccc(-c2c(C)c3ccc(O)c(CN4CCN(C)CC4)c3oc2=O)cc1OC | inactive
CN1CCN(Cc2nc3cc(NC(=O)COc4ccc([N+](=O)[O-])cc4)ccc3n2C)CC1 | inactive
COCCN(CCOC)S(=O)(=O)c1ccc(C(=O)Nc2nc3c(s2)CCc2ccccc2-3)cc1 | inactive
O=C(NCC12CC3CC(CC(C3)C1)C2)c1cc2nc(-c3ccccc3)cc(C(F)(F)F)n2n1 | inactive
COc1ccccc1Cc1nc2ccccc2nc1SCC(=O)N1CCCc2ccccc21 | inactive
C[C@@H]1O[C@@H](OC[C@H]2O[C@@H](Oc3c(-c4ccc(O)cc4)oc4cc(O)cc(O)c4c3=O)[C@H](O)[C@@H](O)[C@@H]2O)[C@H](O)[C@H](O)[C@H]1O | inactive

SMILES | Potency
Cc1ccc(C)c(Cn2c(C(=O)O)c(CNCc3cccs3)c3ccccc32)c1 | inactive
O=C(CSc1nc(=O)[nH]c2c1CCCC2)Nc1cc(C(F)(F)F)ccc1Cl | inactive
O=C(O)c1ccc2c(c1)C(=O)N(c1ccc(/C=C/C(=O)c3ccccc3)cc1)C2=O | 22.4 µM (active)
CCN(C(=O)COC(=O)CCC(=O)c1cccs1)C1CCCCC1 | inactive
Cc1cc(NC(=O)CSc2ncc(C(=O)Nc3ccc(Cl)cc3)c(=O)n2C)no1 | inactive
O=C(O)c1ccc(COc2c(F)c(F)cc(F)c2F)o1 | 44.7 µM (active)
Cc1ccc(NC(=O)CSc2nc3c([nH]c4ccccc43)c(=O)n2-c2ccccc2)cc1Cl | inactive
O=C(O)c1ccc(NN=CC2=C(N3CCOCC3)/C(=C/c3ccccc3)CC2)cc1 | 39.8 µM (active)
N#Cc1ccc(/C=C2\CCn3c2nc2cc(C(=O)O)ccc2c3=O)cc1 | inactive
NC(=O)CCN1CCN(S(=O)(=O)/C=C/c2ccccc2)CC1 | inactive
COC(=O)c1ccc(Cn2c(SCC(=O)N(C)c3ccccc3)nc3ccccc32)cc1 | inactive
CCCCN(C)c1nnc(NC(=O)Nc2ccc(Br)c(C)c2)s1 | inactive
COc1ccc(N2CCN(Cc3nc4c(c(=O)[nH]c(=O)n4C)n3Cc3ccc(Cl)cc3)CC2)cc1 | inactive
Oc1ccc(Cn2cc[nH]c2=S)cc1 | inactive
CN1c2ccc(Cl)cc2-c2nc(SCC(=O)Nc3cc(F)ccc3F)ncc2S1(=O)=O | inactive
CCOc1ccccc1N(CC)C(=O)c1cc2ccc3cccnc3c2[nH]1 | inactive
C#CCOCCOCCOCCNc1nc(N2CCN(C(=O)C([C@@H](C)CC)n3cc(C(N)COC(=O)C(F)(F)F)nn3)CC2)nc(N2CCN(C(=O)[C@H](Cc3ccc(O)cc3)n3cc(C(N)[C@H](C)CC)nn3)CC2)n1 (some centres not stated) | inactive
Cc1ccsc1C(=O)NCCc1ccco1 | 22.4 µM (active)
O=C(CCNC(=O)c1ccccc1)NN=Cc1ccc(Br)o1 | 56.2 µM (active)
CCCCc1nn2c(=O)cc(COC(=O)c3ccccc3NC(=O)C(C)(C)C)nc2s1 | inactive
C=C1c2c(Cl)ccc(O)c2C(O)=C2C(=O)[C@]3(O)C(O)=C(C(N)=O)C(=O)[C@@H](N(C)C)[C@@H]3[C@@H](O)C12 (some centres not stated) | 35.5 µM (active)
CC(NC(=O)COC(=O)c1ccc(Cl)cc1O)c1ccc(F)cc1 (configuration not stated) | inactive
CC1(C)N=C(SCc2ccccc2Cl)c2ccccc2N1 | inactive
CCN(CC)CCOc1ccc2c(c1)C(=NNC(=O)c1ccccn1)c1cc(OCCN(CC)CC)ccc1-2 | 22.4 µM (active)
Cn1c(N)c(C(=O)COC(=O)c2ccccc2NCc2ccco2)c(=O)n(C)c1=O | inactive

SMILES | Potency
COc1cccc(-n2ccn(CC(=O)NCc3ccc(C)cc3)c(=O)c2=O)c1 | inactive
Cc1cc(Cl)ccc1OCC(=O)N(Cc1ccc(N(C)C)cc1)C1CCS(=O)(=O)C1 (configuration not stated) | inactive
CCOc1ccc(CNC(=O)CCc2c(C)nn(-c3ccc(N4CCCCC4)nn3)c2C)cc1 | inactive
CN(c1ccccc1)S(=O)(=O)c1ccc(Cl)c(C(=O)OCC(=O)N2CCOCC2)c1 | inactive
CCCCOc1ccc(CNC(=O)c2ccc3c(c2)N(C)C(=O)C2CCCCN32)cc1 (configuration not stated) | inactive
COc1cc(-c2noc(-c3ccc(N4CCCC4)c([N+](=O)[O-])c3)n2)cc(OC)c1OC | inactive
COc1ccc(C(=O)CSc2c(C(C)C)cnc3c2c(=O)n(C)c(=O)n3C)cc1 | inactive
COc1cc(Cl)c(NC(=O)CC(C)S(=O)(=O)c2cc3c(cc2C)NC(=O)CO3)c(OC)c1 (configuration not stated) | inactive
CCc1cc2c(-c3ccccc3)cc(=O)oc2c2c1OCN(Cc1ccc(C)cc1)C2 | inactive
CCOC(=O)c1c(C)[nH]c(C)c1S(=O)(=O)N(C)CC(=O)N1CCN(c2ccccc2)CC1 | inactive
CCOc1ccccc1NC(=O)CSc1ncc(S(=O)(=O)c2ccc(C(C)(C)C)cc2)c(=O)[nH]1 | 89.1 µM (active)
CCN(CC)c1ccc(NC(=O)Cn2nc3c(cc2=O)CCCC3)c(C)c1 | inactive
C/C=C(\C)C(=O)N1CC2(CC(c3cccc(NC(=O)CCCCC)c3)=NO2)C[C@@H]1C(N)=O (some centres not stated) | inactive
COc1cc(/C=C2/C(=O)NN(c3ccc(F)cc3)C2=O)cc([N+](=O)[O-])c1O | 44.7 µM (active)
COc1ccc(C2(Nc3cccc(F)c3)C(=O)c3ccccc3C2=O)cc1 | inactive
CSc1nc(-c2ccccc2Cl)nc2c1Cc1c(CO)cnc(C)c1O2 | inactive
O=c1n(Cc2cccc(C(F)(F)F)c2)c2ccccc2c2nc(-c3ccccc3)nn12 | inactive
O=c1[nH]n(-c2ccc([N+](=O)[O-])cc2)c(=O)c2ccccc12 | 39.8 µM (active)
Cc1ccccc1N1CC(C(=O)Nc2nnc(SCCC3OCCO3)s2)CC1=O (configuration not stated) | 20 µM (active)
CCN(c1ccc(Cl)cc1)S(=O)(=O)c1nnc(NC(=O)c2ccco2)s1 | 39.8 µM (active)
CCCn1c(NCc2ccc(N(CC)CC)cc2)nc2ccccc21 | inactive
Cc1oc2c(C)c3oc(=O)c(CC(=O)N[C@@H](CC(C)C)C(=O)N[C@@H](Cc4ccccc4)C(=O)O)c(C)c3cc2c1C | 20 µM (active)
Cc1ccc(C)c(CNC(=O)c2cc3ccccn3n2)c1 | inactive
CCOc1ccc(C2C(C(=O)Nc3ccc(Cl)cc3)=C(C)Nc3nc(C(F)(F)F)nn32)cc1 (configuration not stated) | inactive
NS(=O)(=O)c1cc(C(=O)OCC(=O)NNC(=O)c2ccccc2)ccc1Cl | inactive

SMILES | Potency
COc1ccc(NC(=O)CCN2CCN(CCO)CC2)cc1 | inactive
COCCn1c(SCC(=O)N2CCCCCC2)nc2c(c1=O)SCC2 | inactive
Cc1ccc(S(=O)(=O)c2c(Nc3cccc(Cl)c3)sc(C(=O)c3ccc4c(c3)OCO4)c2N)cc1 | inactive
Cc1noc(NS(=O)(=O)c2ccc(NC(=O)c3oc4ccc(F)cc4c3C)cc2)c1C | inactive
Cc1ccc(NC(=O)c2cc3cc(C)ccc3n2C)cc1 | inactive
O=c1[nH]n2c(=O)c3c([nH]c2c1N=Nc1ccccc1)CCC3 | 31.6 µM (active)
COc1ccccc1C(=O)OCC(=O)NCCNC(=O)COC(=O)c1ccccc1OC | inactive
CCCS(=O)(=O)c1c(Nc2ccccc2C)sc(C(=O)c2ccccc2)c1N | inactive
CCOc1ccc(NC(=O)c2c(NC(=O)Cc3ccccc3)sc3c2CCC(C)C3)cc1 (configuration not stated) | inactive
CCn1c2ccccc2c2nnc(N3CCN(c4cc(C)ccc4C)CC3)nc21 | inactive
CC(=O)N1CCc2cc(Br)cc(S(=O)(=O)CCC(=O)NCCc3ccc(Cl)cc3)c21 | inactive
Cc1cc(=O)[nH]c(SCc2ccc(Cl)cc2)n1 | inactive
OC[C@H]1O[C@@H](n2cnc3c(NC4CCCC4)ncnc32)[C@H](O)[C@H]1O | inactive
COc1cc(/C=C2/C(=O)NN(c3cccc(Cl)c3)C2=O)cc(Br)c1O | 89.1 µM (active)
CCC(=O)N1c2ccc(S(=O)(=O)NCc3ccco3)cc2CC1C (configuration not stated) | 56.2 µM (active)
O=C(COC(=O)c1ccccc1C(=O)N1CCN(c2ccccc2)CC1)NCc1ccccc1 | inactive
CC(=O)c1ccc(NS(=O)(=O)c2ccc(-c3cc(C)no3)s2)cc1 | inactive
COc1ccc(Cl)cc1NC(=O)CN(C)Cc1ccc(OC)c(OC)c1 | inactive
Cc1ccc2oc3c(c(=O)c2c1)C(c1ccc([N+](=O)[O-])cc1)N(CCCN1CCOCC1)C3=O (configuration not stated) | inactive
Cc1cc(C)c2c(c1)c(C)cc1nnc(SCC(=O)NCc3ccco3)n12 | inactive
CC(C)C(=O)Nc1nc2c(s1)CC(C(C)(C)C)CC2 (configuration not stated) | inactive
O=C(CN1C(=O)c2cccc3cccc1c23)Nc1ccccc1 | 50.1 µM (active)

Source: PubChem BioAssay AID588591 (National Center for Advancing Translational Sciences (NCATS), 2011)
